Test results from the supplement of paper PMC12282887.
± gives the standard deviation of the averaged measurements.

Columns and labels:
Assay in all cases: promoter activity interaction Z-score (Lux/OD deviation from empty-vector control); higher = stronger promoter induction by the compound
[1] = tested on: E. coli BW25113 robp lux reporter
How it was run: (§1)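 Four 1:2 dilutions of each compound were tested in biological duplicates on E. coli BW25113 carrying low-copy luxCDABE promoter reporters, either wild type or deleted for one of three genes. Cultures of 40 µl LB Lennox in 384-well plates were kept at 37°C and read for OD600 and luminescence every 30 min for 12 h. Integration windows were 0–8 h for wild type and 1–9 h for deletion strains, and wells under 10% of the median growth value were discarded. The score is a Z-transformed residual of growth-normalised luminescence relative to a control fit.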

[2] = tested on: E. coli BW25113 soxSp lux reporter
How it was run: as §1

[3] = tested on: E. coli BW25113 tolCp lux reporter
How it was run: as §1

[4] = 17.3 µg/ml, genetic background: wild type
[5] = 17.3 µg/ml, genetic background: ΔmarA
[6] = 17.3 µg/ml, genetic background: Δrob
[7] = 17.3 µg/ml, genetic background: ΔsoxS
[8] = 34.5 µg/ml, genetic background: wild type
[9] = 34.5 µg/ml, genetic background: ΔmarA
[10] = 34.5 µg/ml, genetic background: Δrob
[11] = 34.5 µg/ml, genetic background: ΔsoxS
[12] = 69.1 µg/ml, genetic background: wild type
[13] = 69.1 µg/ml, genetic background: ΔmarA
[14] = 69.1 µg/ml, genetic background: Δrob
[15] = 69.1 µg/ml, genetic background: ΔsoxS
[16] = 138.1 µg/ml, genetic background: wild type
[17] = 138.1 µg/ml, genetic background: ΔmarA
[18] = 138.1 µg/ml, genetic background: Δrob
[19] = 138.1 µg/ml, genetic background: ΔsoxS

O=C(O)c1ccccc1O [Salicylate]
promoter activity interaction Z-score [1, 4]: 0.135 ± 0.21 | promoter activity interaction Z-score [1, 5]: -0.248 ± 0.33 | promoter activity interaction Z-score [1, 6]: -0.0314 ± 0.15 | promoter activity interaction Z-score [1, 7]: -0.476 ± 0.16 | promoter activity interaction Z-score [1, 8]: -0.293 ± 0.019 | promoter activity interaction Z-score [1, 9]: 0.052 ± 0.1 | promoter activity interaction Z-score [1, 10]: -0.218 ± 0.033 | promoter activity interaction Z-score [1, 11]: 0.365 ± 0.091 | promoter activity interaction Z-score [1, 12]: -0.0138 ± 0.24 | promoter activity interaction Z-score [1, 13]: -0.259 ± 0.74 | promoter activity interaction Z-score [1, 14]: 0.387 ± 0.029 | promoter activity interaction Z-score [1, 15]: -0.512 ± 0.077 | promoter activity interaction Z-score [1, 16]: -0.0563 ± 0.13 | promoter activity interaction Z-score [1, 17]: -0.611 ± 0.22 | promoter activity interaction Z-score [1, 18]: 0.693 ± 0.087 | promoter activity interaction Z-score [1, 19]: -0.616 ± 0.21 | promoter activity interaction Z-score [2, 4]: 0.0635 ± 0.14 | promoter activity interaction Z-score [2, 5]: -0.172 ± 0.0058 | promoter activity interaction Z-score [2, 6]: -0.0541 ± 0.36 | promoter activity interaction Z-score [2, 7]: -0.237 ± 0.017 | promoter activity interaction Z-score [2, 8]: -0.0796 ± 0.076 | promoter activity interaction Z-score [2, 9]: -0.219 ± 0.049 | promoter activity interaction Z-score [2, 10]: -0.0336 ± 0.1 | promoter activity interaction Z-score [2, 11]: -0.0124 ± 0.14 | promoter activity interaction Z-score [2, 12]: -0.0424 ± 0.045 | promoter activity interaction Z-score [2, 13]: -0.126 ± 0.076 | promoter activity interaction Z-score [2, 14]: 0.239 ± 0.18 | promoter activity interaction Z-score [2, 15]: 0.207 ± 0.22 | promoter activity interaction Z-score [2, 16]: 0.0689 ± 0.0036 | promoter activity interaction Z-score [2, 17]: 0.491 ± 0.041 | promoter activity interaction Z-score [2, 18]: 0.434 ± 0.012 | promoter activity interaction Z-score [2, 19]: 0.177 ± 0.4 | promoter activity interaction Z-score [3, 4]: -0.0562 ± 0.66 | promoter activity interaction Z-score [3, 5]: -0.946 ± 0.55 | promoter activity interaction Z-score [3, 6]: 0.0451 ± 0.3 | promoter activity interaction Z-score [3, 7]: 0.372 ± 0.27 | promoter activity interaction Z-score [3, 8]: -0.65 ± 0.46 | promoter activity interaction Z-score [3, 9]: -0.0216 ± 0.48 | promoter activity interaction Z-score [3, 10]: -0.226 ± 0.041 | promoter activity interaction Z-score [3, 11]: 0.227 ± 0.47 | promoter activity interaction Z-score [3, 12]: -0.276 ± 0.26 | promoter activity interaction Z-score [3, 13]: -0.251 ± 0.18 | promoter activity interaction Z-score [3, 14]: 0.839 ± 0.021 | promoter activity interaction Z-score [3, 15]: 0.668 ± 1.5 | promoter activity interaction Z-score [3, 16]: 2.05 ± 1 | promoter activity interaction Z-score [3, 17]: -0.89 ± 0.018 | promoter activity interaction Z-score [3, 18]: 1.38 ± 2 | promoter activity interaction Z-score [3, 19]: 0.806 ± 0.32
